Compound activity from PubChem BioAssay.
Rows were chosen to be rich in hits. Some 9.5% of all compounds tested hit in one or more screens of this group.
Pf growth 48h = Primary qHTS for delayed death inhibitors of the malarial parasite plastid, 48 hour incubation. P. falciparum luciferase growth in erythrocytes, 48 h. Potency, µM (titrated, usually from 28.7 µM), usual class: inhibitors. 5.9% of 310,000 active. AID 504832, 2011; active = well fitted inhibition curve with a large enough effect; inconclusive = small, poorly fitted or top-dose-only effect, or another doubt; inactive = no such curve, though single readings can be large or run the other way
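Parasite viability was followed by luminescence of a genomically integrated firefly luciferase. Cultures held 0.1% parasitemia at 2% hematocrit (final), incubated under 5% CO2 at 37 C.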
SARS PLP yeast = qHTS of Yeast-based Assay for SARS-CoV PLP | 0.19% of 330,000 active | S. cerevisiae expressing SARS-CoV PLpro, growth rescue | Potency, µM (highest dose often 32.9 µM), most hits filed as activators; note: nearly all actives have a fitted effect of over 55% in size
RE007 growth inh = qHTS Assay for Inhibitors of the HIV-1 protein Vpr | S. pombe RE007 Vpr strain, BacTiter-Glo ATP luminescence, 24 h | Potency, µM (doses to about 92.2 µM), most hits filed as inhibitors | 0.21% of 360,000 active; active = well fitted falling curve with a large enough effect; inconclusive = small, poorly fitted or top-dose-only effect; inactive = no such curve, though single readings can be large or run the other way; note: nearly all actives have a fitted effect of over 50% in size
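Fission yeast RE007 carrying one integrated HIV-1 vpr copy, seeded at OD 0.01 in PMG+AL medium with 23 nL pinned compound. Grown 24 h at 30 degrees; viability read by BacTiter-Glo luminescence after 5 min.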
NS1 function inh = qHTS Assay for Inhibitors of Influenza NS1 Protein Function; 0.4% of 270,000 active; Potency, µM (top dose mostly 46.1 µM); note: actives are rising curves; nearly all actives have a fitted effect of over 50% in size
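S. cerevisiae expressing influenza A NS1, grown in glucose, washed, then diluted 1:100 into pH 6.0 -URA galactose medium with 23 nl compound. Growth recovery read as OD600; NS1-free strain serves as control.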
Pf growth 96h = Primary qHTS for delayed death inhibitors of the malarial parasite plastid, 96 hour incubation. P. falciparum luciferase reporter growth, 96 h. Potency, µM (titrated, usually from 28.7 µM), usual class: inhibitors. 6.9% of 320,000 active. AID 504834, 2011; active = well fitted inhibition curve with a large enough effect; inconclusive = small, poorly fitted or top-dose-only effect, or another doubt; inactive = no such curve, though single readings can be large or run the other way
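Infected RBCs, 2% Hct / 0.05% parasitemia final; luciferase-reporter P. falciparum; cpd 96 h, 37 C, 5% CO2; luciferase detection reagent; luminescence.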
Numbers stand for hits; i = inactive; ? = inconclusive; nt = no result given; [ ] = dose if it differs, or a comment. Unless noted, calls come from the whole dose curve.

SMILES	Pf growth 48h	SARS PLP yeast	RE007 growth inh	NS1 function inh	Pf growth 96h
COc1ccc(C2=NOC(C(=O)Nc3cccc(O)c3)C2)cc1 (stereo not given)	i	i	i	i	5.2µM
CC(=O)Nc1ccc(Sc2ncccc2C(=O)Nc2cc(Cl)cc(Cl)c2)cn1	i	?	i	i	i
CCOC(=O)c1sc2nc3c(SCCC(=O)O)cc(C(=O)c4cc(OC)ccc4O)cn3c(=O)c2c1C	i[5.75 µM]	i	i	nt	?
CCn1c2ccccc2c2cc(CN3CCN(S(C)(=O)=O)CC3)ccc21	?	i	i	i	i
COc1ccc(C2=CC(c3ccc(Cl)cc3)n3cnnc3N2)cc1OC (stereo not given)	10µM	i	i	i	nt
COc1cc(NC(=O)COc2ccccc2[N+](=O)[O-])ccc1NC(=O)c1cccs1	i	i	i	i	12µM
COc1cc([C@@H]2Oc3cc(C4Oc5cc(O)cc(O)c5C(=O)[C@H]4O)ccc3O[C@H]2CO)ccc1O (stereo not given in full)	10.4µM	nt	i	nt	13.1µM
CCOc1ccc(CC(=O)Nc2c(C(N)=O)oc3ccccc23)cc1OCC	?	i	i	i	12µM
CCc1cc(C(=O)c2ccc(OC)cc2)c(NC(=O)CN2CCCC2)s1	?	i	i	i	?
Cc1cc(CN(C)C(=O)c2cc(COc3ccc(F)cc3Cl)on2)n[nH]1	i	i	i	i	i
COc1ccc(OC)c2[nH]c(=O)c(CCNC(=O)Cc3cccs3)cc12	i	i	i	nt	i
CCCOC1CCCN(C(=O)c2cc(COc3ccc(F)c(F)c3)on2)C1 (stereo not given)	i	i	i	i	?
CC1=CC(C)C(C[N+]2(C)CCCCC2)C(C)C1 (stereo not given)	?	i	i	i	i
COc1ccc(C(=O)Nc2cccc(-c3cc4ccccc4oc3=O)c2)cc1[N+](=O)[O-]	13µM	i	i	i	i
O=C(CN1C(=O)c2ccccc2C1=O)C(O)CN1C(=O)c2ccccc2C1=O (stereo not given)	nt	nt	i	nt	nt
CCn1c(SCC(=O)Nc2cccc(S(=O)(=O)N(C)c3ccccc3)c2)nnc1C1CC1	?	i	i	nt	?
CCOc1ccc(C(=O)Nc2ccccc2N2CCN(C(=O)c3ccccc3)CC2)cc1[N+](=O)[O-]	1.3µM	i	i	i	1.7µM
O=c1[nH]c(/C=C/c2cccc([N+](=O)[O-])c2)c([N+](=O)[O-])c(=O)[nH]1	?	i	i	i	?
COc1cccc2[nH]c3c(N4CCN(Cc5ccc6c(c5)OCO6)CC4)ncnc3c12	?	i	nt	i	i
CC(C)C(c1nnnn1Cc1ccccc1)N(CCCO)Cc1cc2cc3c(cc2[nH]c1=O)OCO3 (stereo not given)	7.4µM	i	i	i	i
CCOC(=O)N1CCN(C(=O)C[C@@H]2C[C@@]3(C(=O)OC)CCCCC=C3N(Cc3cccc4ccccc34)C2=O)CC1	nt	nt	i	nt	nt
Cc1ccc(Cl)cc1NC(=S)N(Cc1ccccc1)Cc1cccnc1	10.4µM	i	i	i	i
CC(C)c1ccc(S(=O)(=O)/N=C2/C=CC(=O)c3ccccc32)cc1	8.3µM	i	nt	nt	i
Cc1ccc(C(=O)NC(=O)CSc2nncn2C)cc1	i	i	i	i	i
C[n+]1ccccc1COc1ccc(C(C)(C)C)cc1	?	i	i	i	0.37µM
SMILES	Pf growth 48h	SARS PLP yeast	RE007 growth inh	NS1 function inh	Pf growth 96h
CCc1nc(SCC(=O)c2ccccc2)c2ccccc2n1	?	i	i	i	?
CCOc1ccccc1N(CC(=O)Nc1cc(OC)ccc1OC)S(=O)(=O)c1ccccc1	?	i	i	i	i
Cc1nc(CN2CCN(C(=O)c3ccc(C(C)(C)C)cc3)CC2)cs1	nt	i	i	i	12µM
N#Cc1cccc(C#N)c1Oc1ccc(S(=O)(=O)Nc2ccc(Cl)cc2)cc1	i	i	i	i	i
CC1CCN(C(=O)CSc2nnc(-c3cc4ccccc4cc3O)n2Cc2ccco2)CC1	11.7µM	i	i	i	i[5.75 µM]
COCCn1cnc2c(c1=O)c1nc3ccccc3nc1n2/N=C/c1ccco1	i	i	i	i	i
Cc1cc(C(=O)CSc2nn3c(=O)c(C(C)(C)C)nnc3s2)c(C)n1C	i	i	i	nt	?
O=C(C[n+]1cccc(Br)c1)c1ccc(-c2ccccc2)cc1	i	i	i	i	i
O=C(Nc1nnc(CCN2CCCCC2)s1)C1CCCCC1	i	i	i	i	13µM
COc1ccc(/C=c2/sc3n(c2=O)C(c2ccccc2OC)C2=C(N=3)c3ccccc3CC2)cc1O (stereo not given)	2.1µM	i	i	i	2.3µM
c1ccc(-c2nc3ccccc3[nH]2)cc1	i	i	i	i	i
Cc1ccc(N=c2c([N+](=O)[O-])nn(-c3ccc(Cl)cc3)n2O)cc1C	12µM	i	i	i	0.83µM
CCCCN(C(=O)c1ccc(N(C)S(=O)(=O)c2ccc(C)cc2)cc1)c1c(N)n(CC(C)C)c(=O)[nH]c1=O	nt	nt	i	nt	nt
COc1ccc(CCNC(=O)CCCc2ccccc2)cc1	i	i	i	i	10.4µM
CC1(C)c2ccccc2-n2c1cc1oc(=O)cc(O)c1c2=O	i	i	i	i	i
O=C(C[n+]1cc(-c2ccccc2)n2c1CCCCC2)c1ccc(Br)cc1	1.7µM	i	i	i	i
Cn1c(=O)c2c(nc(SC3C(=O)CC(C)(C)CC3=O)n2C)n(C)c1=O	i	i	i	i	12µM
Cc1ncsc1CCOC(=O)c1cccc([N+](=O)[O-])c1	i	i	?	i	?
Cc1ccc(-c2c[n+](Cc3ccc(Cl)c(Cl)c3)c3n2CCC3)cc1	1.7µM	i	i	i	0.19µM
CCN(CC)CCNc1ncnc2c1sc1nc(N3CCOCC3)c3c(c12)CC(C)(C)SC3	?	i	i[3.69 µM]	i	5.22µM
Cc1ccccc1N1CCN(S(=O)(=O)Cc2ccccc2)CC1	i	i	i	i	?
COc1cc2c(cc1OC)C(c1ccccc1)CN(C)CC2 (stereo not given)	?	nt	nt	i	15µM
C[n+]1ccccc1/C=C/c1c(F)cccc1F	13µM	i	i	i	?
COc1ccc(O)c(/C=N/Nc2nc3ccccc3[nH]2)c1	1.9µM	i	i	i	i
Cc1ccccc1Nc1nc(N)nc(CCl)n1	?	i	i	i	5.2µM
Cc1ccc(C2(C(F)(F)F)NC(=O)N3C(=C2C#N)Nc2ccccc23)cc1 (stereo not given)	i	i	i	i	nt
COCCn1cnc2c1c(=O)n(CC(=O)NC(=O)NC(C)(C)C)c(=O)n2Cc1ccccc1	?	i	i	i	0.26µM
